target: Carbonic anhydrase 2 (Homo sapiens) (UniProt P00918); assay: compounds binding carbonic anhydrase 2 – biochemical, small-molecule microarray, Alexa647-labelled CAII, profiling panel (AID 1122); settings: CAII-A647 binding fluorescence, higher = more signal

Which composite z-score does the source give for `COC(=O)[C@@]1(Cc2ccc(OC)cc2)[C@H]2c3cc(C(=O)N4CCCC4)n(Cc4ccsc4Br)c3C[C@H]2CN1C(=O)c1ccccc1` here?
The composite z-score was 0.877.

For `CCOC(=O)C[C@H]1[C@H](OC(=O)Cc2ccc3c(c2)OCO3)[C@@H](NC(=O)c2ccc(-c3ccccc3)cc2)c2cc(OCCCO)ccc2N1C(=O)c1ccc2ccccc2n1`, which composite z-score is on record?
Its composite z-score is 0.0289.

With `COC(=O)[C@@]1(Cc2ccc(F)cc2)[C@H]2c3cc(C(=O)N(C)C)n(CC4CC4)c3C[C@H]2CN1C(=O)c1ccccc1` as the compound, how does the composite z-score read?
The composite z-score was 0.773.

Which composite z-score does the source give for `CCCCC(=C=CC[C@@H](O)c1ccccc1OCCO)CCO` here?
Its composite z-score is 0.726.

For `COc1ccc([Si](C)(C)[C@@H]2[C@@H](CCO)O[C@]3(C(=O)N(Cc4ccc(N5C(=O)COc6ccccc65)cc4)c4ccccc43)[C@H]2C)cc1`, which composite z-score is on record?
Its composite z-score is 0.59.

For `CC1CC/C=C\[C@H]2OC34C=CCN(Cn5nnc6ccccc65)C(=O)[C@H]3N(C(CO)C(C)C)C(=O)[C@@H]4C2C(=O)O1` (stereo partly specified), which composite z-score is on record?
Its composite z-score is 0.662.

`CCCCN1CC=CC23O[C@@H]4/C=C\CCC(C)OC(=O)C4[C@H]2C(=O)N(CCCCCO)[C@@H]3C1=O` (stereo partly specified) was tested. Which composite z-score did it give?
The composite z-score was 0.867.

How did the composite z-score turn out when `O=C1C[C@]2(c3ccc([N+](=O)[O-])cc3)C(=O)N(CCN3CCOCC3)c3cc(CO)ccc3[C@H]2N1C1CCCCC1` was run?
The composite z-score was 0.646.

For `O=C(O)[C@@]1(CCS(=O)(=O)c2ccccc2)COC(c2ccc(OCCCO)cc2)=N1`, which composite z-score is on record?
Its composite z-score is 0.815.

`COc1ccc(C(O)C2C=CC3C(=O)N(c4ccccc4)C(=O)C3N2Nc2ccc(C(C)C)cc2)cc1OCc1ccccc1` (stereo unspecified) was tested. Which composite z-score did it give?
The composite z-score was 0.576.

`CC(C)C(=C=CC[C@@H](O)c1ccccc1OCCO)CCO` was tested. Which composite z-score did it give?
The composite z-score was 0.374.

For `CN(C)C(=O)[C@]1(Cc2ccccc2CN=[N+]=[N-])N=C(c2ccc(OCCCO)cc2)O[C@@H]1c1ccccc1CN=[N+]=[N-]`, which composite z-score is on record?
Its composite z-score is 0.545.

Which composite z-score does the source give for `COc1ccc(C(=O)Nc2cccc(CN3C(=O)[C@]4(O[C@H](CCO)[C@@H]([Si](C)(C)c5ccc(OC)cc5)[C@@H]4C)c4ccccc43)c2)cc1` here?
Its composite z-score is 0.41.

How did the composite z-score turn out when `CCCCCC1=C2CNC(CCC)(C(=O)OC)C=C2C(C)C1=O` (stereo unspecified) was run?
Its composite z-score is 0.698.

Which composite z-score does the source give for `CCOC(=O)C[C@H]1[C@H](OC(=O)c2cc3ccccc3oc2=O)[C@@H](NC(=O)Cc2ccc(OC)cc2)c2cc(OCCCO)ccc2N1C(=O)c1ccccc1` here?
Its composite z-score is 0.091.

With `COc1ccc([C@H]2C[C@H]3C(Br)=C[C@@H]2C(=O)[C@]32CO2)cc1` as the compound, how does the composite z-score read?
Its composite z-score is -0.539.

With `CCOC(=O)C1=CCC(c2ccccc2)N(S(=O)(=O)CC[Si](C)(C)C)C1` (stereo unspecified) as the compound, how does the composite z-score read?
Its composite z-score is -0.35.

Which composite z-score does the source give for `O=C1NCC(=O)N2[C@@H]1C[C@@H](C(=O)O)[C@H]2c1cccc(OCCO)c1` here?
Its composite z-score is 0.628.

`COCCOC(=O)N1C(=O)[C@@]2(c3cc(C#CC4=CCCCC4)ccc31)[C@H](C(=O)N1CCc3cc(OC)c(OC)cc3C1)[C@H]1C(=O)O[C@H](c3ccccc3)[C@H](c3ccccc3)N1[C@@H]2c1ccc(OCCO)cc1` was tested. Which composite z-score did it give?
Its composite z-score is 0.194.

How did the composite z-score turn out when `O=C(NCC(F)(F)F)[C@@H]1c2ccccc2C(=O)N(C2CCCCC2)[C@H]1c1ccc(CO)cc1` was run?
The composite z-score was 0.667.

How did the composite z-score turn out when `CC(C)OC(=O)C=C1C[C@@H](c2ccccc2C(F)(F)F)O[C@@H](c2ccccc2C(F)(F)F)O1` was run?
Its composite z-score is -0.0962.

`COc1ccc([Si](C)(C)[C@H]2[C@H](CC(=O)N3Cc4ccccc4C[C@H]3CO)O[C@@]3(C(=O)N(Cc4ccc(N5CCC5=O)cc4)c4ccccc43)[C@@H]2C)cc1` was tested. Which composite z-score did it give?
Its composite z-score is 0.516.

How did the composite z-score turn out when `C=CCC(OC(C)=O)[C@@H]1[C@@H](N(Cc2cccc3ccccc23)C(=O)c2ccc(-c3ccccc3)cc2)c2cc(OCCCO)ccc2N1C(=O)Cc1ccc(OC)cc1` (stereo partly specified) was run?
The composite z-score was 0.0745.

For `COc1ccc(CCNC(=O)[C@@H]2c3ccccc3C(=O)N(C3Cc4ccccc4C3)[C@H]2c2ccc(CO)cc2)cc1`, which composite z-score is on record?
The composite z-score was 0.705.

For `C=CCNC(=O)[C@H]1[C@@H]2C(=O)O[C@@H](c3ccccc3)[C@@H](c3ccccc3)N2[C@@H](c2ccc(O)cc2)[C@]12C(=O)N(C(=O)OCCOC)c1ccc(C#CCNC(N)=O)cc12`, which composite z-score is on record?
The composite z-score was 0.484.

For `C=CCC(OC(C)=O)[C@@H]1[C@@H](N(Cc2ccc(-c3cccc(C(F)(F)F)c3)o2)C(=O)Cc2ccc(F)cc2)c2cc(OCCCO)ccc2N1C(=O)Cc1ccc(OC)cc1` (stereo partly specified), which composite z-score is on record?
Its composite z-score is -0.498.

With `Cc1ccc(S[C@]2(C(=O)NCC(F)(F)F)CC(=O)N(C(C)C)[C@@H]2c2ccc(CO)cc2I)cc1` as the compound, how does the composite z-score read?
Its composite z-score is 0.742.

How did the composite z-score turn out when `O=C1NC(=O)C2C1C=CC(C(O)c1ccccc1)N2Nc1ccc(Cl)cc1Cl` (stereo unspecified) was run?
Its composite z-score is 0.574.

With `COc1ccc([Si](C)(C)[C@H]2[C@H](CCO)O[C@@]3(C(=O)N(C)c4c(Br)cc(C)cc43)[C@@H]2C)cc1` as the compound, how does the composite z-score read?
Its composite z-score is 0.473.

How did the composite z-score turn out when `CN1C(=O)C2C=CC(C(O)c3ccc(-c4ccccc4)s3)N(N(c3ccccc3)c3ccccc3)C2C1=O` (stereo unspecified) was run?
Its composite z-score is 0.365.

`COc1ccc(CCNC(=O)[C@@]2(Sc3ccc(C)cc3)CC(=O)N(C3CCCCC3)[C@@H]2c2ccc(CO)cc2I)cc1` was tested. Which composite z-score did it give?
The composite z-score was 0.513.

For `C=CCNC(=O)[C@H]1[C@@H]2C(=O)O[C@@H](c3ccccc3)[C@@H](c3ccccc3)N2[C@@H](c2ccccc2OCCO)[C@]12C(=O)Nc1ccc(C#CC3=CCCCC3)cc12`, which composite z-score is on record?
The composite z-score was 0.0836.

How did the composite z-score turn out when `C[N+](C)(C)CCCC[C@@H]1NC(=O)[C@@H]2C[C@H](C(=O)NCCCCCN)[C@H](c3cccc(OCCO)c3)N2C1=O` was run?
The composite z-score was 0.832.

`C=C/C=C/[C@H]1C(=C)CN([C@@H](Cc2ccccc2)C(=O)OC)[C@@H]1[C@H](O)Cc1ccccc1` was tested. Which composite z-score did it give?
The composite z-score was -0.174.

How did the composite z-score turn out when `CN1C(=O)C2C=CC(C(O)c3ccc(I)cc3)N(N3CCCCC3)C2C1=O` (stereo unspecified) was run?
The composite z-score was 0.608.

`O=C1[C@H]2C=C(Br)[C@H](C[C@@H]2c2ccccc2)[C@@]12CO2` was tested. Which composite z-score did it give?
Its composite z-score is 0.183.
